Assay [1] can be described thus: AP1 Signaling Pathway (AID 357).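 Also: ME-180 reporter cells stimulated with EGF at its EC50 level; % is scaled to controls: 0 for no effect and ±100 for the full control effect.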 The gist of the method:
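Read-out was the 460nm/530nm emission ratio (excitation 405nm) after CCF4 loading for 2.5 hours at room temperature. Cells carried an AP-1-driven beta-lactamase reporter, were stimulated with EC50 EGF plus compound for 5 hours, and AC50 values came from titrations.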

In assay [2] the target is Cytochrome P450 1A2 (Homo sapiens) (UniProt P05177). As to the kind of experiment: p450-cyp1a2 (AID 410; calls by dose curve; also: potency is read from the fitted curve at half-maximal effect;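 as to activity change, negative = inhibition: -100% = full effect of reference inhibitor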). In outline:
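O-Demethylation of luciferin 6' methyl ether by human CYP1A2 is monitored as luciferase luminescence. Substrate sits at Km (100uM); enzyme is 20nM. Values are scaled to 57 uM furafylline as maximal inhibition.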

Assay [3] is described as follows: NFAT Signaling Pathway (AID 444).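 Also: carbachol stimulus at about its EC50 of 1 µM final; % is scaled to controls: 0 for no effect and ±100 for the full control effect.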 The conditions noted are these: Jurkat NFAT-bla M1, carbachol, beta-lactamase ratio, 5 h. The gist of the method: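 Jurkat cells carrying an NFAT-driven β-lactamase reporter and co-transfected muscarinic M1 receptor were treated with compound plus carbachol (1 uM final, an EC50 level) for 5 h at 37 °C. CCF4 loading followed for 1 h at RT; 460/530 nm ratio gave %activity.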

Assay [4] concerns the target Glucocorticoid receptor (Homo sapiens) (UniProt P04150). As to the kind of experiment: GR-GFP Redistribution (AID 450;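 active = compounds whose dose series gives a full or clear partial fitted curve of increased nuclear translocation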; also: potency is read from the fitted curve at half-maximal effect). The conditions noted are these: U2OS GR-GFP nuclear translocation, laser cytometry, 2 h.
Assay [5] addresses Mitogen-activated protein kinase 10 (Mus musculus) (UniProt Q61831). The assay is described as follows: JNK3 AlphaScreen Assay (AID 530).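 Also: kinase came from lysate of stimulated human HepG2 cells; signal reports phosphorylation of biotinylated GST-cJun 1-79 at Ser73 with 10 µM ATP; % is scaled to controls: 0 for no effect and ±100 for the full control effect.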 In outline: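 Phosphorylation of biotinylated GST-cJun(1-79) at Ser73 is measured by AlphaScreen proximity luminescence. Enzyme is JNK3 in HepG2 lysates activated with interleukin-1beta and tumor necrosis factor alpha; ATP is 10 uM final.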
A general note: In Alpha technology, singlet oxygen from a donor bead excites a nearby acceptor bead.

Assay [6] can be described thus: Stat Signaling Pathway (AID 446).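 Also: ME-180 cervical cancer cells given 40 pM IL-6 alongside compound; SIE-controlled beta-lactamase reporter measured as 460/530 nm FRET emission ratio; % is scaled to controls: 0 for no effect and ±100 for the full control effect.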 The gist of the method:
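FRET read-out (405 nm excitation, 460/530 nm emission) of a beta-lactamase reporter under a STAT-inducible element in ME-180 cervical carcinoma cells. Cells with compound receive 40 pM IL-6 for 5 h. Values are normalised to AC90 stimulation and AC90 JAK-inhibitor controls.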

The nature of assay [7]: Cell Viability - BJ (AID 421; calls by dose curve;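 also: potency is read from the fitted curve at half-maximal effect; cells exposed to compound for 40 hours at 37 °C before readout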). As to conditions: BJ fibroblast viability, qHTS. In outline: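 Cytotoxicity as drop in intracellular ATP (CellTiter-Glo, 20 min RT) after 40 hr compound exposure of BJ fibroblasts at 37 °C. Titrations scaled between DMSO and 100 uM tamoxifen, Hill-fitted for AC50.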
Assay [8] can be described thus: Cell Viability - Jurkat (AID 426;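 active = dose-dependent loss of cell ATP signal giving a full or clear fitted curve, ranked by lower potency value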;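 also: potency is read from the fitted curve at half-maximal effect; cells exposed to compound for 40 hours at 37 °C before ATP read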). The conditions noted are these: qHTS. The gist of the method:
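Cells of the human T-cell leukemia line Jurkat (E6-1) are seeded at 5000 per well, treated with compound across a concentration range for 40 hours at 37 °C, then lysed with CellTiter-Glo; luminescence reports ATP.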
(In qHTS, concentration-response curves come from the screen itself.)

Assay [9] can be described thus: Cell Viability - Hek293 (AID 427;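 active = compounds whose dose-response curve shows a full or clear partial loss of cell viability, called from curve shape rather than a numeric limit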;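 also: potency is read from the fitted curve at half-maximal effect; cells exposed to compound for 40 hours at 37 °C before reading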). The conditions noted are these: qHTS. In outline: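 Luminescent ATP content (CellTiter-Glo, 20 min at room temperature) was measured after a 40 hr, 37 °C compound exposure of HEK293 cells. AC50 values came from Hill-equation fits of qHTS concentration-response data normalized to DMSO and 100 uM tamoxifen.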
A short description of assay [10]: Cell Viability - HepG2 (AID 433; calls by dose curve;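 also: potency is read from the fitted curve at half-maximal effect; potency for ATP loss meaning cytotoxicity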). As to conditions: qHTS. In outline: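 ATP luminescence (CellTiter-Glo) after 40 h compound exposure, 37 °C, HepG2, 1500 cells/well, complete medium. Normalized: DMSO = basal, 100 uM tamoxifen = 100% inhibition. AC50 via standard Hill equation.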
Assay [11] is described as follows: Cell Viability - MRC5 (AID 434; calls by dose curve;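 also: potency is read from the fitted curve at half-maximal effect; potency reflects cytotoxicity seen as loss of intracellular ATP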). The conditions noted are these: MRC5 lung fibroblast viability, qHTS. The gist of the method:
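Decrease in intracellular ATP, quantified by luciferase light output, reflects compound toxicity toward MRC5 cells exposed for 40 hr in complete culture medium. Concentration-response curves, scaled between DMSO and 100 uM tamoxifen, gave AC50 values.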

A short description of assay [12]: Cell Viability - SK-N-SH (AID 435; calls by dose curve; also: potency is read from the fitted curve at half-maximal effect). As to conditions: SK-N-SH neuroblastoma cell viability qHTS. In outline:
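CellTiter-Glo ATP luminescence, 20 min RT read; cells pre-plated 5 hr, compound 40 hr at 37 °C, 1500 cells/well, complete medium. Normalized DMSO = 0, 100 uM tamoxifen = 100% inhibition; Hill-fit AC50.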

Assay [13] can be described thus: Cell Viability - N2a (AID 540; active = well fitted curve in the direction sought with a large enough effect; an effect the other way counts as inactive or inconclusive;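 also: plate controls were DMSO alone for no effect and tamoxifen control for full effect; nearly all actives have a fitted effect of over 45% in size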). The gist of the method:
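Cytotoxicity was scored as loss of cellular ATP in N2a cells, a mouse neuroblastoma line. Compounds are applied in a qHTS concentration series for 40 hr at 37 °C.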

The nature of assay [14]: Cell Viability - NIH 3T3 (AID 541; active = well fitted curve in the direction sought with a large enough effect; an effect the other way counts as inactive or inconclusive;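 also: plate controls were DMSO alone for no effect and tamoxifen positive control for full effect; nearly all actives have a fitted effect of over 25% in size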). As to conditions: NIH 3T3 cell viability, qHTS; activity change, negative = cytotoxicity: at 92.2 µM (top of the series). The gist of the method: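 Cells seeded at 1000/well, rested 5 hr at 37 °C, then dosed and incubated 40 hr at 37 °C. CellTiter-Glo added, 20 min room temperature, luminescence read. AC50 by Hill fit.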
The nature of assay [15]: Cell Viability - HUV-EC-C (AID 542; active = well fitted curve in the direction sought with a large enough effect; an effect the other way counts as inactive or inconclusive; also: % is scaled to controls: 0 for no effect and ±100 for the full control effect; nearly all actives have a fitted effect of over 35% in size). In outline: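 Cells were seeded at 1000 per well and incubated 5 hr at 37 °C before compound addition. After 40 hr at 37 °C, CellTiter-Glo reagent was added for 20 min and luminescence read. AC50 values came from Hill-equation modelling.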
Assay [16] in a line: Cell Viability - H-4-II-E (AID 543; active = well fitted curve in the direction sought with a large enough effect; an effect the other way counts as inactive or inconclusive; also: % is scaled to controls: 0 for no effect and ±100 for the full control effect; nearly all actives have a fitted effect of over 35% in size). The gist of the method: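 Cells seeded at 1500 per well and rested 5 hr; compounds added; 40 hr incubation at 37 °C; CellTiter-Glo added, 20 min at room temperature; luminescence read. Hill-equation fits gave AC50.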
A short description of assay [17]: Cell Viability - SH-SY5Y (AID 544; active = well fitted curve in the direction sought with a large enough effect; an effect the other way counts as inactive or inconclusive;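 also: 0% = DMSO alone and -100% = 100 µM tamoxifen; nearly all actives have a fitted effect of over 55% in size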). The conditions noted are these: SH-SY5Y neuroblastoma cell viability; viability change, negative = cytotoxic: at 92.2 µM (top of the series). The gist of the method: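 Cells were plated at 1500 per well and allowed 5 hr at 37 °C. Compounds were added across a concentration range and incubated 40 hr at 37 °C. CellTiter-Glo was added for 20 min at room temperature before luminescence reading.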

Assay [18] is described as follows: Cell Viability - Renal Proximal Tubule (AID 545; active = well fitted curve in the direction sought with a large enough effect; an effect the other way counts as inactive or inconclusive;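 also: 0% = DMSO only and -100% = 100 µM tamoxifen; nearly all actives have a fitted effect of over 40% in size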). In outline:
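Rat kidney proximal tubule cells, freshly isolated; 1000 cells/well, 5 hr settle, compound 40 hr 37 °C. CellTiter-Glo 20 min RT, luminescence read. AC50 by standard Hill fit.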

Assay [19] addresses Lysosomal acid glucosylceramidase (Homo sapiens) (UniProt P04062). As to the kind of experiment: Glucocerebrosidase-p2 (AID 348; in the data active = potency below about 10 µM; also: potency is read from the fitted curve at half-maximal effect). The conditions noted are these: purified GBA, blue fluorogenic substrate, 40 min. In outline: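 Normal human glucocerebrosidase (0.2 nM) with blue fluorogenic substrate (80 uM final) in citrate/phosphate pH 5.9 with 10mM sodium taurocholate, 0.01% tween-20; 40 min RT, NaOH/glycine stop; fluorescence Ex 365/Em 440; AC50 from a titration from 0.6 nM upwards.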

The mark [20] stands for this setting: at 17.2 µM (top of the series) unless noted.

Data on 18 compounds can be found in PubChem BioAssay (NCATS).

Values joined by “and” are separate entries in the source; they are usually repeats but may differ in a detail not shown here. Equal values may be shown once. Values without a mark were called inactive. Inconclusive results are not listed. Active and inactive are the calls of the source. Unless noted, calls follow the shape of the dose curve; as a rule, active = well fitted curve in either direction with a large enough effect (not every such curve was filed as active); inconclusive = small, poorly fitted or top-dose-only effect, or another doubt; inactive = flat fitted curve, though single readings scatter.

Sequence of Glucocorticoid receptor (Homo sapiens) (P04150 whole entry, looked up): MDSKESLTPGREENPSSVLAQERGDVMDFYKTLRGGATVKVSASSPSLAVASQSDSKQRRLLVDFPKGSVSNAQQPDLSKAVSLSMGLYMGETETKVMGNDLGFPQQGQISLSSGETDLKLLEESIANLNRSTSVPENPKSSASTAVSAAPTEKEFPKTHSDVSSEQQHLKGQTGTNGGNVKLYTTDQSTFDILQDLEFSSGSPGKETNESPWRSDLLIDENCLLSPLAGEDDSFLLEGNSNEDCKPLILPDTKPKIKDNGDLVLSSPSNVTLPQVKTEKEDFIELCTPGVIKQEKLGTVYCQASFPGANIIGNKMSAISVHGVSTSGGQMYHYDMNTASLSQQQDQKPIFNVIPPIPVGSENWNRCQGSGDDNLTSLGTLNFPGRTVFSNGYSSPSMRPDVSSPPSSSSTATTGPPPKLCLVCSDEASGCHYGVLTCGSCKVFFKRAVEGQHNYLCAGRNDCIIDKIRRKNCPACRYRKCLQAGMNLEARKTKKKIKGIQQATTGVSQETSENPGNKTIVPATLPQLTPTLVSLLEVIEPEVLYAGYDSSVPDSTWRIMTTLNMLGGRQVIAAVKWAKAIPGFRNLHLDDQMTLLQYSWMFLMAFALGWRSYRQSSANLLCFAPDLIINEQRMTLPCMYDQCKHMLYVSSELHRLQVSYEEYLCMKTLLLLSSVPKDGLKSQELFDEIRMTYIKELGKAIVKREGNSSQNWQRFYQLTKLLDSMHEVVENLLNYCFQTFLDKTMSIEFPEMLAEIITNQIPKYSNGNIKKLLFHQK
Sequence of Cytochrome P450 1A2 (Homo sapiens) (P05177 whole entry, looked up): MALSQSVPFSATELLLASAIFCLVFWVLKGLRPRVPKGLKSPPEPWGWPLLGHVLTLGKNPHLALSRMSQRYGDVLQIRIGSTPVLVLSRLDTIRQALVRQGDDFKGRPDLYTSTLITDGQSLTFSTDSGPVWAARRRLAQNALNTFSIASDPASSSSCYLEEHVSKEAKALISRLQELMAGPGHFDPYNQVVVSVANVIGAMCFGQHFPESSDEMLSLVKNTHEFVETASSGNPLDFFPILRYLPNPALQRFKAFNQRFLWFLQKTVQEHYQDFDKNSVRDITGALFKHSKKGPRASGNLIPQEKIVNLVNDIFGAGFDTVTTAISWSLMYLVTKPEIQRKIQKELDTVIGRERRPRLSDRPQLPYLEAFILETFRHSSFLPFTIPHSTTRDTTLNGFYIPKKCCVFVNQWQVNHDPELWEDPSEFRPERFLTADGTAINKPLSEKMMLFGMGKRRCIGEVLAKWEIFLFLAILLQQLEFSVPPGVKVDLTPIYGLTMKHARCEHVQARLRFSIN
Sequence of Lysosomal acid glucosylceramidase (Homo sapiens) (P04062 whole entry, looked up): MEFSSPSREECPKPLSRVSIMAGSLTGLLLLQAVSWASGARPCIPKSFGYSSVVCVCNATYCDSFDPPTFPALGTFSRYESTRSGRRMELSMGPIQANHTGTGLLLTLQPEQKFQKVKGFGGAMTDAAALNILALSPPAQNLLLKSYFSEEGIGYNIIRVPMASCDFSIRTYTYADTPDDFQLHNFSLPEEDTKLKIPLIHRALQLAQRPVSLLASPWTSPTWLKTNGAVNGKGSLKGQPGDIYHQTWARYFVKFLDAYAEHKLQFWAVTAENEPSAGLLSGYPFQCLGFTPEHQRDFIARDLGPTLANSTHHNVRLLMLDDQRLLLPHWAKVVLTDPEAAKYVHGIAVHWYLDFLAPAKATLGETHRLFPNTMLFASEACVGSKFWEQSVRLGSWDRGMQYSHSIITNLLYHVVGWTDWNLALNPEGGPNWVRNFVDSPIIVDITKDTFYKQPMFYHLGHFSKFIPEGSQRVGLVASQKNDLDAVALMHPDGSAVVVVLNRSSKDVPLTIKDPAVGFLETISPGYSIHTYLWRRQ

As to `O=C(CCCN1CC=C(n2c(=O)[nH]c3ccccc32)CC1)c1ccc(F)cc1`, the compound was classed as inactive in assay [1]. Moreover, the Potency entry in assay [2] and in assay [5] was “inactive” in each case. Also, in assay [3] (setting [20]), the activity change, negative = inhibition was -14.9%. In addition, the Potency in assay [4] is more than 20.6 µM.

Regarding `CC(C)(C)NC[C@H](O)COc1nsnc1N1CCOCC1`, the result in [1] was inactive. The activity change, negative = inhibition in [3] (at 17.2 µM (top of the series)) is 1.16% and 3.92%; in [3] (at 38 µM (top of the series)), -1.27%. In addition, the Potency in [4] is > 46 µM and > 20.6 µM. In assay [5], the Potency result is “inactive”.

As to `Cc1c(-c2ccccc2)oc2c(C(=O)OCCN3CCCCC3)cccc2c1=O`, the outcome in assay [1] and in assay [6] was inactive. Also, the Potency in assay [2] is 6.31 µM (active); in assay [4], more than 20.6 µM. For the same compound, the activity change, negative = inhibition in [3] (setting [20]) was -3.52%. The Potency entry in [5] is “inactive”.

In the case of `O=C1C(O)=C(O)C(=O)C(O)=C1O`, in [1], the compound was called inactive. The Potency result in assay [2] and in assay [5] was “inactive” each time. For the same compound, the activity change, negative = inhibition in assay [3] (setting [20]) is -6.65%. Besides, the Potency in assay [4] is more than 20.6 µM.

Regarding `CC(O)Cn1cnc2c1c(=O)n(C)c(=O)n2C` (configuration not stated), the call in [1] was inactive. The activity change, negative = inhibition in [3] (setting [20]) was 10.8%.

In the case of `COc1ccc(C(=O)c2ccccc2)c(O)c1`, the outcome in assay [1], in [15] and in [18] was inactive. Moreover, the Potency in assay [2] was 1.58 µM (active); in assay [7], more than 92 µM; in assay [8], more than 92 µM; in [9], more than 92 µM; in [10] it was more than 92 µM; in assay [11], more than 92 µM. Moreover, the Potency in [12] was more than 92 µM; in assay [4], more than 20.6 µM. The activity change, negative = inhibition in assay [3] (setting [20]) was -6.2%. The Potency result in [5], in assay [13] and in [16] was “inactive” in each case. In assay [14], the activity change, negative = cytotoxicity is -13.4%. In addition, the viability change, negative = cytotoxic in [17] is -8.89%.

Regarding `CCCCNc1ccc(C(=O)OCCOCCOCCOCCOCCOCCOCCOCCOCCOC)cc1`, the compound was called inactive in [1]. Further, the Potency result in [2] and in [5] was “inactive” throughout. The activity change, negative = inhibition in assay [3] (setting [20]) is -6.05%. In addition, the Potency in [4] is more than 20.6 µM.

Regarding `N=C(N)N1CCc2ccccc2C1`, the outcome in assay [1] was inactive. The Potency result in assay [2] and in assay [5] was “inactive” throughout. Moreover, the activity change, negative = inhibition in assay [3] (setting [20]) is -7.74%. Besides, in assay [4], the Potency was more than 20.6 µM.

In the case of `CCCN(CCC)S(=O)(=O)c1ccc(C(=O)O)cc1`, the compound was classed as inactive in assay [1], in assay [15] and in assay [18]. Also, the Potency entry in [2], in [5], in assay [13] and in assay [16] was “inactive” each time. Further, the Potency in [7], in [8], in assay [9], in assay [10], in [11] and in assay [12] was more than 92 µM each time. Also, the Potency in assay [4] was more than 20.6 µM. Besides, the activity change, negative = inhibition in assay [3] (setting [20]) was 1.18% and -1.81%. In addition, the activity change, negative = cytotoxicity in assay [14] is -2.58%. In assay [17], the viability change, negative = cytotoxic is -4.3%.

Regarding `CN(C)CCC[C@@]1(c2ccc(F)cc2)OCc2cc(C#N)ccc21`, the outcome in [1] and in assay [6] was inactive. The Potency result in [2] was “inactive”. Moreover, the Potency in assay [4] was more than 46 µM.

`CCc1oc2ccccc2c1C(=O)c1cc(Br)c(O)c(Br)c1`: the Potency in [19] was more than 11.4 µM; in assay [4], > 20.6 µM and > 46 µM. For the same compound, the Potency entry in [5] is “inactive”.

As for `CCOC(=O)c1ccc(N)cc1`, the compound was classed as inactive in [1] and in assay [6]. Also, the figures for the Potency in assay [2] and in assay [4] were 2 µM (active) and more than 20.6 µM, respectively. Also, the activity change, negative = inhibition in [3] (setting [20]) was -2.56%. Further, the Potency entry in assay [5] is “inactive”.

`CN(C)CCOC(=O)C(c1ccccc1)C1(O)CCCC1` (configuration not stated): the call in assay [1] was inactive. Further, in [3] (setting [20]), the activity change, negative = inhibition is -76.1% (active). In assay [4], the Potency was more than 20.6 µM.

With `CN1CCC[C@@H]1CCO[C@](C)(c1ccccc1)c1ccc(Cl)cc1`, the compound was classed as inactive in assay [1]. Further, the Potency entry in assay [2] and in assay [5] was “inactive” throughout.

For the compound `Nc1ccc(C(=O)NCC(=O)O)cc1`, in assay [1], the compound was classed as inactive. Also, the Potency entry in assay [2] is “inactive”. In addition, in [3] (setting [20]), the activity change, negative = inhibition was 3.72%. The Potency in assay [4] was more than 20.6 µM.

Consider `C[N+]1(C)CCC(=C(c2ccccc2)c2ccccc2)CC1`, for which the compound was called inactive in [1]. Further, the Potency result in assay [2] and in assay [5] was “inactive” throughout. Also, the Potency in [4] was more than 20.6 µM.

With `CC(=O)O[C@]1(C(C)=O)CC[C@H]2[C@@H]3C=C(Cl)C4=CC(=O)CC[C@]4(C)[C@H]3CC[C@@]21C`, the call in assay [1] and in assay [6] was inactive. The activity change, negative = inhibition in assay [3] (setting [20]) is -29%.

Regarding `O=C(O)CCc1nc2ccccc2[nH]1`, the Potency in [19] was more than 11.4 µM. Besides, the compound was classed as inactive in assay [1] and in [6]. Moreover, the activity change, negative = inhibition in assay [3] (setting [20]) is 5.96% [at 7.69 µM]. Further, in assay [5], the Potency result was “inactive”.
